Laboratory results taken from PubChem BioAssay (NCI).
Values joined by “and” are separate entries in the source; they are usually repeats but may differ in a detail not shown here. Identical values can stand only once. This is part of a sample that, as a whole, favours compounds with a hit. Of some 79,000 tested, about 15% had one in any assay. Cut-off read from the data, not from the text of the source: active = growth inhibition above about 70%; inactive = the rest.

Legend:
[1] = NCI Yeast Anticancer Drug Screen. Data for the rad50 strain (AID 155);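 note: 0% = growth of vehicle-only cultures of the same strain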; conditions: S. cerevisiae rad50 strain growth inhibition, hits give high values; at 50.0 µM unless noted
Method in brief: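 A DNA repair-deficient yeast mutant serves as the test organism; compound-induced growth inhibition is calculated against vehicle-treated cells.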

[2] = NCI Yeast Anticancer Drug Screen. Data for the mec2-1 strain (AID 157); conditions: S. cerevisiae mec2-1 strain, hits give high values; at 50.0 µM unless noted
Method in brief: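 Test agents were screened against the mec2-1 yeast strain, with defined DNA repair or cell cycle alteration. Growth was scored as inhibition against vehicle-only controls.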

[3] = NCI Yeast Anticancer Drug Screen. Data for the sgs1 mgt1 strain (AID 161);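 note: 0% = growth of cultures given vehicle only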; conditions: S. cerevisiae sgs1 mgt1 strain, hits give high values; at 50.0 µM unless noted
Method in brief: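 Genetically altered yeast, compound exposure, growth inhibition relative to vehicle.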

[4] = NCI Yeast Anticancer Drug Screen. Data for the cln2 rad14 strain (AID 165);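 note: 0% = growth equal to vehicle treated cultures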; conditions: S. cerevisiae cln2 rad14 strain, hits give high values; at 50.0 µM unless noted
Method in brief: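 Growth of compound-exposed yeast (cln2 rad14 genotype) measured and expressed as inhibition relative to vehicle.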

[5] = NCI Yeast Anticancer Drug Screen. Data for the bub3 strain (AID 167); conditions: S. cerevisiae bub3 mutant strain, hits give high values; at 50.0 µM unless noted
Method in brief: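 Inhibition values come from growth of compound-treated mutant yeast normalised to vehicle-treated controls.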

[6] = NCI Yeast Anticancer Drug Screen. Data for the mlh1 rad18 strain (AID 175); conditions: S. cerevisiae mlh1 rad18 strain growth inhibition, hits give high values; at 50.0 µM unless noted
Method in brief: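 In this whole-cell yeast screen, a strain with altered DNA damage repair is challenged with compound, and its growth is measured against matched vehicle-treated controls.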

Measured: growth inhibition

Cc1nc2c3c(ccc2[nH]c1=O)C(=O)c1ccccc1C3=O
inactive: [1] 19.4% | [2] 11.6% | [3] 17.7% | [4] 16.9% | [5] 13.9% | [6] 38.2%

N=C(N)SCCCCCSC(=N)N
inactive: [1] 4.05% | [2] -12.2% | [3] -4.9% | [4] -3.15% | [5] -6.35% | [6] 12.8%

CC1(C)SC=C2C1=CSC2(C)C
inactive: [1] 0.2% | [2] 2.1% | [3] -6.35% | [4] -26.2% | [5] 4.6% | [6] -3.65%

O=C(/C=C\c1ccc(Cl)c(Cl)c1)c1ccc(Cl)cc1Cl
inactive: [1] 36.1% | [2] 9.35% | [3] -4.6% | [4] 1.65% | [5] 22.1% | [6] 0.7%

CC(C)c1ccccc1O
inactive: [1] 34.9% | [2] 30.7% | [3] 9.95% | [4] 8.8% | [5] 0.45% | [6] 22.4%

Cc1ccc(NC(=O)Oc2ccc(C(C)(C)C)cc2)cc1NC(=O)Oc1ccc(C(C)(C)C)cc1
inactive: [1] -14.4% | [2] -29.4% | [3] -6.35% | [4] -4.75% | [5] 10.7% | [6] -18.6%

CCCCCCCCCCCCCCCCS(=O)(=O)N(/N=c1/sc2ccccc2n1C)C(=O)OCC
inactive: [1] -29.4% | [2] -32.3% | [3] -13.3% | [4] 21.4% | [5] -12.2% | [6] -27.8%

CC(C)N(C(C)C)S(=O)(=O)c1ccccc1C(O)(c1ccccc1)c1ccccc1
inactive: [1] 47.5% | [2] -1.15% | [3] 39.4% | [4] -7.35% | [5] -0.95% | [6] 5.9%

COC1CCC2C3CCC(C3)C12 (centres undefined)
inactive: [1] 26.9% | [2] -2% | [3] 6.4% | [4] 5.05% | [5] -12.9% | [6] -10.2%

Cc1[nH]c(=O)nc2nc3ccc(Cl)cc3c(N(CCO)CCO)c12
inactive: [1] -24.3% | [2] -20.8% | [3] -12.8% | [4] 19.2% | [5] 19.9% | [6] -8.7%

COc1ccc(-c2sc(C)nc2O)cc1
inactive: [1] 7.75% | [2] 2.35% | [3] 0.3% | [4] -20.8% | [5] -15.5% | [6] 7.2%

N#CNC(N)=NCCO
inactive: [1] -22.2% | [2] -2.25% | [3] -36.9% | [4] -12% | [5] -28.5% | [6] -20.6%

CCCCCCCCCCC1CC(=O)OC1=O (centres undefined)
inactive: [1] 17.2% | [2] 14.7% | [3] 29.6% | [4] 9.45% | [5] 9.25% | [6] 8.3%

COc1cccc(C(=O)c2ccncc2C)c1OC
inactive: [1] -14.6% | [2] -4.45% | [3] 9.95% | [4] -7.95% | [5] 28% | [6] -8.1%

CC(C)=CCNc1ncnc2c1ncn2CCC(=O)O
inactive: [1] -23.9% | [2] -4.6% | [3] -57% | [4] -4.45% | [5] -9.85% | [6] -28.9%

CC(O)COC(C)C (centres undefined)
inactive: [1] 8.55% | [2] -5.7% | [3] 17.7% | [4] 2.85% | [5] -1.85% | [6] 19.8%

O=C1CCCc2[nH]ccc21
inactive: [1] -14.7% | [2] -1.2% | [3] -9.25% | [4] 64.6% | [5] 14.8% | [6] -4.55%

C#CC(=O)CCC
inactive: [1] 26.6% | [2] -5.8% | [3] -4.7% | [4] -1.1% | [5] 32.5% | [6] 15.6%

O=C1NC(=S)S/C1=C/C=C/c1ccccc1
inactive: [1] -21.4% | [2] 3.8% | [3] 7.7% | [4] 15.9% | [5] -5.2% | [6] 25.9%

N#C/C(=C/c1ccccc1)c1ccccc1
inactive: [1] 42.5% | [2] 12.6% | [3] 24.6% | [4] 14.5% | [5] 40.9% | [6] 24.1%

CC1(C)OC(=O)C(Cc2ccccc2)(Cc2ccccc2)C(=O)O1
inactive: [1] 2.2% | [2] -19.9% | [3] -11.8% | [4] 30.1% | [5] -17.1% | [6] -13.9%

NC(=O)CC[n+]1ccccc1
inactive: [1] 11.1% | [2] -29.3% | [3] 6.5% | [4] 11.7% | [5] -19.4% | [6] 7.2%

Cc1ccc2c(ccc3nc(N)nc(N)c32)c1
inactive: [1] -0.4% | [2] 11.5% | [3] -5.55% | [4] -42.9% | [5] -47.3% | [6] -2.65%

Nc1nnc2nc(C3(c4nc5nnc(N)n5[nH]c4=O)CCCC3=O)c(=O)[nH]n12
inactive: [1] 13.4% | [2] -10.8% | [3] -8.7% | [4] 3.45% | [5] 4.6% | [6] 16.2%

Nc1ncc2c(n1)-c1ccccc1OC2
inactive: [1] -29.5% | [2] 2.8% | [3] -12.4% | [4] -1.4% | [5] -20.9% | [6] -10.4%

CC(CC(=O)Nc1ccccc1CC(c1c[nH]c2ccccc12)c1c[nH]c2ccccc12)C(=O)O (centres undefined)
inactive: [1] 0.6% | [2] -14.2% | [3] 3.4% | [4] -12.9% | [5] 6.7% | [6] 17.5%

CCCCCCCCCCCC(O)C(C)(C)C (centres undefined)
inactive: [1] 23.7% | [2] 10.1% | [3] -12.6% | [4] -39.2% | [5] 11.9% | [6] 10.3%

CSC(=NC(=O)c1ccccc1)SCCSC(=NC(=O)c1ccccc1)SC
inactive: [1] 6.45% | [2] -7.35% | [3] 2.8% | [4] 33.6% | [5] -3.65% | [6] 6.35%

N=c1oc(-c2ccccc2)cc2ccccc12
inactive: [1] 29.8% | [2] -9.4% | [3] -12.3% | [4] -45.8% | [5] 15.6% | [6] 11.7%

COC(=O)/C([O-])=C(\C(=O)OC)[n+]1cc(Br)cc2ccccc21
inactive: [1] 4.15% | [2] 1.85% | [3] 31.6% | [4] -9.5% | [5] 56.8% | [6] -7.4%

COc1ccc2c(c1)[n+](=O)c(C(=O)C/C(=N/NC(=O)C[N+](C)(C)C)C(=O)Nc1cccc(C)c1C)c(C)n2O
inactive: [1] -23.6% | [2] -2.25% | [3] -41% | [4] -5.5% | [5] 22.9% | [6] -13.9%

CCOC(C)C(Nc1ccc(C(=O)O)cc1)C(=O)Nc1ccc(C(=O)O)cc1 (centres undefined)
inactive: [1] 9.8% | [2] 2% | [3] 4.5% | [4] -29.4% | [5] -5.6% | [6] -10.7%

COC(=O)/C=C(\C(=O)OC)N1CCCCC1
inactive: [1] 1.55% | [2] -3.8% | [3] -6.55% | [4] -29.9% | [5] 2.3% | [6] -23.1%

COc1ccc(COC(=O)Nc2ccc(Br)cc2)c(OC)c1
inactive: [1] -5.05% | [2] 33.6% | [3] 27.2% | [4] -16.6% | [5] 16.8% | [6] 9.55%

Clc1ccc(N=NNc2ccccc2)cc1
inactive: [1] 29.6% and 6.7% | [2] -0.85% and -2.8% | [3] -22.9% and -22.1% | [4] -30.1% and -10.1% | [5] -20.1% and -6.6% | [6] -16.4% and 30.2%

Cc1ccc(N=C2S/C(=C3/CCC=C3N3CCOCC3)N(c3ccc(Cl)cc3)C2=Nc2ccc(C)cc2)cc1
inactive: [1] -8.9% | [2] -13.4% | [3] -14.9% | [4] -14.6% | [5] -22.4% | [6] -28%

COC(=O)C1=C2C3(O)CC4CC5C3CCC(C)N5C24C2CCCC(OC)C2C1OC(=O)c1ccccc1 (centres undefined)
inactive: [1] -2.1% | [2] -27.1% | [3] 17.9% | [4] 8.9% | [5] 0.7% | [6] 24.1%

CC(C)=CC1(C)/C(=N\O)C(C)(CC(C)C)C(=O)N1O (centres undefined)
inactive: [1] -7.15% | [2] -15.2% | [3] -11.8% | [4] -2.2% | [5] -5.65% | [6] -19.4%

CCC(=O)CC(=O)CCC(=O)Nc1ccc(Cl)cc1C
inactive: [1] -72.2% | [2] -15.4% | [3] -11.6% | [4] -55.2% | [5] -12.4% | [6] -9.55%
